# From PubChem BioAssay AID1508615 (Milbrandt Lab, Department of Genetics, Washington …, 2020)
# About 20 (1%) of roughly 1,600 compounds were called active. For the sample, actives were picked, then their nearest neighbours and some compounds at random. Values without a mark were called inactive.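 Rule for the calls: active = ratio of uncleaved NAD to its breakdown product ADP-ribose above 4, meaning the enzyme was inhibited; inactive = the rest.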
# Molecular target: NAD(+) hydrolase SARM1 (Homo sapiens) (UniProt Q6SZW1)
# Test: inhibition of SAM-TIR NAD hydrolysis to ADPR – cell lysate, HPLC readout, primary screen (AID 1508615);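 note: substrate NAD at 5 µM with 60 min at 37 °C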
# Details: HEK293T SAM-TIR lysate, NAD/ADPR ratio by HPLC; at 5 µM; active compounds read high
# Sequence of NAD(+) hydrolase SARM1 (Homo sapiens) (Q6SZW1 whole entry, looked up): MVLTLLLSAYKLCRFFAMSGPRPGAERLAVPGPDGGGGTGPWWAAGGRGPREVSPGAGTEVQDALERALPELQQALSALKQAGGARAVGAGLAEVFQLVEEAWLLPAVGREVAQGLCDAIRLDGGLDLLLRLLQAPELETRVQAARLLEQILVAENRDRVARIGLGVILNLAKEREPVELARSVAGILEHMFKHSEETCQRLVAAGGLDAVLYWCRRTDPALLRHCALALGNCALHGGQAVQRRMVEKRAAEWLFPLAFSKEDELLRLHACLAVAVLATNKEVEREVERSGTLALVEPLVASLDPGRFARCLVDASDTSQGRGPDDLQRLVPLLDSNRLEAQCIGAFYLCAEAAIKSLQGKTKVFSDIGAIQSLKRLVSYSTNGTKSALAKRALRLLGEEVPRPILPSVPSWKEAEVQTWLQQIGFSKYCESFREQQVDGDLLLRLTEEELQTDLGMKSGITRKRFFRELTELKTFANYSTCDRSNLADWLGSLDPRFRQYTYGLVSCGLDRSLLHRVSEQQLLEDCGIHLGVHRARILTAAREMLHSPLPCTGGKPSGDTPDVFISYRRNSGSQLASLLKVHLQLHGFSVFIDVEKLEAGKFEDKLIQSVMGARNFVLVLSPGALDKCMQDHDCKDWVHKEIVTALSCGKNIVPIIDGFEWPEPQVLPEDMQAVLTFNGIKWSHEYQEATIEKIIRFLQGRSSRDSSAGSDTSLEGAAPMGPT
row,Structure (SMILES),NAD/ADPR ratio
1,CN(C)c1nc(=NCc2ccco2)ss1,9.7 (active)
2,Cn1c(=O)c2c(nc(N3CCOCC3)n2C)n(C)c1=O,3
3,CCCCOP(=O)(OCCCC)C1(C)CC(=O)CC(C)(C)C1 (centres undefined),3
4,C=CCN1CCN(c2ccncc2S(=O)(=O)N2CCN(C)CC2)CC1,3
5,CC1(C)CCCC2(C)C(OCCO)=CC(=O)C=C12 (centres undefined),3
6,O=C(O)C(c1ccccc1)C1(O)CCCCC1 (centres undefined),3
7,S=c1c2[nH]cnc2ncn1CCSc1ncnc2nc[nH]c12,3
8,OC(c1cc(-c2ccc(Cl)cc2)nc2ccccc12)C1CCCCN1 (centres undefined),3
9,Cn1cnc([N+](=O)[O-])c1Sc1ncn[nH]1,3
10,C=CCNC(=S)Nc1cccc([N+](=O)[O-])c1,3
11,CS/C(=C\c1ccc(C(=O)c2ccc(C)cc2)n1C)S(C)=O (centres undefined),3
12,COc1cc(/C=N/Nc2nc3c([nH]2)c(=O)n(C)c(=O)n3C)ccc1O,3
13,Nc1nc(N)nc(C2C=CCCC2)n1 (centres undefined),3
14,O=[N+]([O-])c1ccc(Sc2cccc[n+]2[O-])c2nonc12,12.6 (active)
15,Oc1ccc2ccc3[nH]cnc3c2c1,3
16,OC(C#Cc1ccccc1)(c1ccccc1)c1ccccc1,3
17,CN(C)C(=S)/N=c1\ssc(=S)n1Cc1ccco1,3
18,O=C(c1cccnc1)C1Cc2ccccc2C1=O (centres undefined),3
19,CC(=O)Nc1cc(NC(C)=O)ncn1,3
20,CCOC(=O)c1c[nH][nH]c1=O,3
21,CC(=O)[C@@]1(O)C(C)CC2C3C=C(C)C4=Cc5c(cnn5-c5ccccc5)C[C@]4(C)C3C(O)C[C@@]21C (some centres undefined),3
22,Nc1ccc(C(=O)Oc2ccc([N+](=O)[O-])cc2)cc1,3
23,C1=CC2(C=C1)OC21CCC2(C=CC3(C2)OC3C2CCCCC2)CC1 (centres undefined),3
24,COc1ccc2nc3cc(Cl)ccc3c(C#N)c2c1,3
25,Cc1cc2nc(-c3ccccn3)c(-c3ccccn3)nc2cc1C,3

row,Structure (SMILES),NAD/ADPR ratio
1,O=C(c1ccccc1)c1ccc(Sc2ccc([N+](=O)[O-])cc2)cc1,3
2,O=C(O)C(Cc1ccccc1N(CCO)CCO)N1C(=O)c2ccccc2C1=O (centres undefined),3
3,Cc1cccc(Nc2sc(C(=O)c3cc4cc(Cl)ccc4o3)c(N)c2C#N)c1,3
4,O=[N+]([O-])c1cc2cccnc2c2ncccc12,3
5,C(=C\c1ccccn1)/c1ccccn1,3
6,Oc1cc(CNC2CCCCC2)c(O)cc1CNC1CCCCC1,10.8 (active)
7,NC(N)=Nc1nc2ccc([N+](=O)[O-])cc2[nH]1,3
8,O=c1c2ccccc2ncn1-c1ccc(Cl)cc1,3
9,[O-]/[N+](=C\c1ccccc1)CC1(O)CCCCC1,3
10,S=C1N(c2ccccc2)CN(C2CCCCC2)CN1c1ccccc1,3
11,NC(=O)N/N=C1\CC2CC1C1C=CCC21 (centres undefined),3
12,Nc1nc(=S)c2ncn(C3CCCC3)c2[nH]1,3
13,O=C(OCC1CCC=CO1)C1CCC=CO1 (centres undefined),3
14,CCCCCn1cnc2c(=S)nc(N)[nH]c21,3
15,COc1ccc(C(=S)N2CCN(c3ccccc3Cl)CC2)cc1OC,3
16,CC1(CN2CCCC2)CCC(NC(=O)C(c2ccccc2)c2ccccc2)C(C)(C)O1 (centres undefined),3
17,S=c1cn[nH]c2ccccc12,3
18,CCN1CCC(Nc2ccnc3cc(Cl)ccc23)CC1,3
19,Nc1ccc2c(c1Cl)C(=O)c1ccc(N)c(Cl)c1C2=O,3
20,Cc1ccc2c(c1)sc1nncn12,3
21,COc1cc2c(O)cc(C(=O)O)c(-c3cc(OC)c(OC)c(OC)c3)c2cc1OC,3
22,Cc1ccc(N=Nc2c(N)nn(-c3ccccc3)c2N)cc1,3
23,O=C1C(=Nc2cccc(Cl)c2)CC(c2ccc(Cl)cc2)N1c1cccc(Cl)c1 (centres undefined),3
24,O=C(O)c1ccc(OCCOc2ccccc2)cc1,3
25,COc1ccc(N=Cc2c(O)ccc3c2oc2cc(Cl)c(O)c(Cl)c23)cc1,3

row,Structure (SMILES),NAD/ADPR ratio
1,O=C(Nc1ccc(C(=O)O)c(O)c1)c1ccccc1,3
2,NC(=O)SCC(=O)Nc1ccccc1C(=O)O,3
3,Cc1oc2c(c(C)nn2-c2ccccc2)c(=O)c1Cl,3
4,O=c1oc(-c2ccccc2)c(-c2ccccc2)c2ccccc12,3
5,Nc1ccc(C(=O)Nc2ccc(Nc3ccncc3)cc2)cc1,3
6,Nc1nc(Cl)cc(Nc2ccccc2Cl)n1,3
7,CCOC(=O)c1ccc(NC(=O)Oc2cc(C)c(Cl)cc2C(C)C)cc1,3
8,COC(=O)CC1(C(=O)OC)Nc2cc(Cl)c(Cl)cc2S(=O)(=O)N1O (centres undefined),13.5 (active)
9,Cc1ccc(N2CCN(CC(O)COc3cccc(C)c3)CC2)cc1 (centres undefined),3
10,Cc1ccc(/C=C2\CCOC2=O)cc1,3
11,CC(C)C(=O)Nc1cccnc1,3
12,O=C(Nc1ccc(Cl)cc1)c1cc2c(cc1O)[nH]c1ccccc12,3
13,O=C(c1ccccc1)C1C(c2ccccc2)C1[N+](=O)[O-] (centres undefined),5.3 (active)
14,O=C1OCC/C1=C\OCCCO/C=C1\CCOC1=O,3
15,Nc1ncnc2c1ncn2C1C=C(CO)C(O)C1O (centres undefined),3
16,Nc1ncnc2c1ncn2C1OC(CO)C(O)C1N (centres undefined),3
17,Nc1ccnn1-c1ccccc1,3
18,Cc1c(N2CCCC2)cc2c(c1NC(=O)c1ccccc1Cl)C(C)(C)CC2(C)C,3
19,O=[N+]([O-])c1ccc(NN=C(c2ccccc2)c2ccccc2)nc1,2.8
20,O=C(NC1CCCCC1)c1cc2ccccc2cc1O,3
21,c1ccc2c(c1)cnc1ccccc12,3
22,CCCCOc1ccc(NC(=O)Nc2nnc(C)s2)cc1,3
23,NC(N)=NC(=S)Nc1ccc(Cl)cc1,3
24,CNc1ncn(-c2c(C)cccc2C)c(=O)n1,3
